From PubChem BioAssay
MazF activator – activators of E. coli MazEF toxin-antitoxin RNase, primary screen, biochemical, fluorescence, uHTS; FAM/BHQ RNA-DNA oligo cleavage fluorescence, 5 h; 0.32% of 350,000 active; AID 504720, 2011; activation, % at 20 µM; Endoribonuclease toxin MazF (Escherichia coli (strain K12)), P0AE70; in the data active = activation above about 50%
Anthrax LF inh2 – Bacillus anthracis LF protease inhibitors, primary screen, biochemical, multiplex microsphere, MLPCN library. Lethal factor (Bacillus anthracis), P15917. multiplex microsphere protease cleavage assay. inhibition, % at 10 µM. 0.12% of 360,000 active. AID 588501, 2011; note: plate controls were buffer without enzyme for full effect and enzyme alone for no effect
BoNT-A LC inh2 – BoNT/A light chain protease inhibitors, primary screen, biochemical, flow cytometry, MLPCN library | multiplex microsphere protease substrate cleavage | 0.17% of 360,000 active | Botulinum neurotoxin type A light chain protease (Clostridium botulinum A str. ATCC 3502) | inhibition, % at 10 µM; note: plate controls were buffer without enzyme for full effect and enzyme alone for no effect
Bead autofluor – flagged as autofluorescent in microsphere protease counterscreen; 3.1% of 360,000 active; compound autofluorescence counterscreen, microsphere flow cytometry; active compounds read high; AID 624483; fluorescence intensity (no concentration beside the values); in the data active = fluorescence intensity above about 16000; inconclusive = no clear call, values can overlap the other calls
BoNT-F LC inh – BoNT/F light chain protease inhibitors, primary screen, biochemical, flow cytometry, MLPCN library | inhibition, % at 10 µM | 0.22% of 360,000 active | Multiplex microsphere protease cleavage assay; in the data active = inhibition above about 35%, passing the limit was not always enough; inconclusive = no clear call, values can overlap the other calls; note: plate controls were buffer without enzyme for full effect and enzyme alone for no effect
Active calls of the source: *; u = inconclusive; x = no result shown; + = active, no number. Shown are actives, neighbours in structure and some others; about 3.6% of the full set was active somewhere. Cut-off read from the data, not from the text of the source, unless noted: active = inhibition above about 30%; inconclusive = no clear call, values can overlap the other calls; inactive = below that.

SMILES	MazF activator	Anthrax LF inh2	BoNT-A LC inh2	Bead autofluor	BoNT-F LC inh
CC1(C(=O)O)CCC(C(=O)Nc2ccccc2)C1(C)C (centres undefined)	4.9	-9.9	-0.5	4253	-1.6
Cc1cc(=O)[nH]c(SCCOc2ccc(OC(C)C)cc2)n1	9.6	4.7	-0.5	4312	-13.6
CC1CCCN(CCOCCOc2ccc(Cl)cc2Br)C1 (centres undefined)	-2.8	-9.0	1.2	21666*	0.6
CC1CCN(S(=O)C23CC4CC(CC(C4)C2)C3)CC1 (centres undefined)	-7.0	1.1	-1.1	3784	-7.6
COC(=O)Cc1c(C)c2ccc(OC(C)C)cc2oc1=O	5.1	0.9	0.3	4642	-2.9
CCOC(=O)c1sc2cc([N+](=O)[O-])cc(SCC(C)C)c2c1N	16.8	20.6	31.5*	20038*	18.1
O=C(N[C@@H]1c2ccccc2CC[C@@H]1OCc1ccccc1)c1ccc(C(F)(F)F)cc1	-1.7	-2.7	0.1	3302	3.2
c1ccc(OCc2nn3c(-c4ccccn4)nnc3s2)cc1	0.5	-11.3	0.0	9463	-0.8
Cc1ccccc1SCC(=O)Nc1ccc(N2CCOCC2)cc1	4.5	-0.3	0.3	3477	-10.9
OC(c1ccc(F)c(F)c1)c1nc(-c2csc3ccccc23)cs1 (centres undefined)	x	2.2	0.4	3392	-0.8
Cc1cc(/C=N/n2cnnc2)c(C)n1-c1ccccc1	2.8	-0.3	-0.5	2943	10.0
CCC(c1nnnn1C1CCCC1)N1CCN(c2cccc(OC)c2)CC1 (centres undefined)	-26.3	-3.3	0.6	4792	-3.4
Cn1c(=O)c2c(nc(SCCN3CCOCC3)n2Cc2cccc3ccccc23)n(C)c1=O	-4.2	-5.1	0.1	19656*	-0.1
O=C(CSCc1ccc(F)cc1)N1CCOCC1	1.8	-11.8	6.8	20026*	7.6
COC(=O)CSc1nnc(-c2ccncc2)o1	4.5	3.1	u	16743*	19.0
O=C(O)c1ccc(NC(=O)c2ccco2)c(NC(=O)c2ccco2)c1	0.9	-13.1	-1.3	3597	18.7
COc1ccc(CN2C(=O)CC(=O)NC2=O)cc1	-3.0	-2.8	u	21705*	1.3
CCOc1ccc(N2CC(C(=O)Nc3nnc(C4CCCCC4)s3)CC2=O)cc1 (centres undefined)	1.8	4.3	1.4	3495	11.1
CS(=O)(=O)N(CC(=O)Nc1c(F)cccc1F)Cc1ccccc1	9.5	8.8	2.7	4272	19.8
O=c1[nH]c(=S)n(CCC2=CCCCC2)c(O)c1C=NCCCn1ccnc1	11.6	x	x	x	x
C=CCOc1ccc(/C=C2\SC(=S)N(NS(=O)(=O)c3ccccc3)C2=O)cc1	3.6	4.7	4.0	3032	-13.1
Cc1nn(Cc2c(F)c(F)c(F)c(F)c2F)c(C)c1NC(=O)c1c([N+](=O)[O-])cnn1C	2.4	-4.1	2.1	22419*	1.8
Cc1ccc(S(=O)(=O)C(CCC(=O)c2ccc(Cl)cc2)C(N)=O)cc1 (centres undefined)	10.2	1.3	-4.1	21117*	-7.1
NC(=O)c1ccc(-n2nnnc2SCC(=O)Nc2ccccc2F)cc1	98.0*	-16.2	-1.1	3112	-33.6
CCCCn1c(=O)c(C(=O)c2ccccc2)nc2ccccc21	-3.8	-1.2	-6.7	21629*	-7.0
SMILES	MazF activator	Anthrax LF inh2	BoNT-A LC inh2	Bead autofluor	BoNT-F LC inh
Cc1ccc(S(=O)(=O)N2CCCCC2)cc1NC(=O)c1nn(C)c(=O)c2ccccc12	12.4	-1.8	-0.3	5622	8.0
CCOC(=O)C(=CNc1ccc(Cl)cn1)C(=O)OCC	2.3	6.5	0.4	5193	0.7
O=C1C2C3C=CC(C3)C2C(=O)N1CC1CCCO1 (centres undefined)	-1.4	0.8	u	20157*	-1.1
COc1ccc(CCNC(=O)C2CCCN(Cc3nc(-c4ccccc4C)oc3C)C2)cc1OC (centres undefined)	0.9	-1.3	u	21174*	-6.7
COc1ccc(/C=C/C(=O)N(CC(C)C)CC(C)C)cc1Br	-4.8	-3.4	u	21487*	2.8
C=CCn1c(SCC(=O)NCC2CCCO2)nc2sc(CC)cc2c1=O (centres undefined)	1.2	1.7	1.1	8455	4.7
CCOc1ccc(CCNC(=O)CCCN2C(=O)c3ccccc3C2=O)cc1OCC	8.4	-0.7	u	21585*	1.5
CN(Cc1cn(C)nc1-c1ccccc1F)CC1CCCCO1 (centres undefined)	-4.4	-2.8	0.2	4670	-1.6
CCC(=O)N1N=C(c2ccc(NS(C)(=O)=O)cc2)CC1c1ccc(C)cc1 (centres undefined)	4.7	-8.5	u	19251*	14.6
CC(=O)Nc1ccc(-c2nnc(SCC(=O)n3c4c(c5ccccc53)CCCC4)n2C)cc1	-56.6	-1.3	-0.7	9744	4.0
COc1ccccc1N1C(=O)S/C(=C\c2cc(C)n(C)c2C)C1=O	+	1.4	-0.8	2380	-3.9
CCOC(=O)c1ccc(N=Cc2c(O)n(-c3ccccc3F)c(=S)[nH]c2=O)cc1	37.5	0.2	-0.2	10675	2.8
C/C(CC(C)C)=N\NS(=O)(=O)c1ccc(C)c([N+](=O)[O-])c1	68.4*	-2.1	-0.2	4628	2.4
CCN(CC)c1ccc(C(=O)NNC(=O)CNC(=O)c2cccs2)cc1	0.3	x	x	x	x
CCCCN(C)C(=O)c1ccc(Nc2nc(C(N)Cc3ccc(C(F)(F)F)cc3)cs2)nc1 (centres undefined)	x	-6.1	-0.8	3653	-19.7
COc1ccccc1-c1cc(C(=O)NCc2ccccc2)no1	1.8	-2.4	-1.1	21016*	-1.5
O=C(NC1(C(F)(F)F)C(=O)Nc2c1c(=O)[nH]c(=O)n2-c1ccc(F)cc1)c1cccnc1 (centres undefined)	7.8	-7.3	4.6	18307*	4.1
COc1cc(CNc2ncnc3c2ncn3[C@H]2CN(Cc3ccncc3)C[C@@H](CO)O2)cc(OC)c1OC	x	3.2	0.2	3734	0.3
COc1ccc(-c2nc3c(n2O)CCC/C3=N\O)cc1	-3.7	-7.0	u	21176*	-0.5
N#Cc1ccc(Oc2nc(C(N)=O)cc(-c3ccccc3)n2)cc1	34.7	-1.5	-4.7	24851*	-7.7
CCOCCCNC(=O)c1cc2sc(Cl)cc2n1CC	-8.9	-9.6	u	18115*	-15.3
CCOC(=O)C1CCN(C(=O)c2sc3nc(C)nc(N4CCC(C)CC4)c3c2C)CC1	3.3	-1.4	-3.0	21764*	-4.0
Cc1ccc2nc(NC(=O)COC(=O)c3ccc(Br)o3)sc2c1	0.0	-2.7	-0.3	3653	11.2
O=C(CCCN1C(=O)c2cccc3cccc(c23)C1=O)NCc1cccnc1	4.8	-2.7	0.1	3841	0.7
